Source: PubChem BioAssay
CYP2C19 act: increases human CYP2C19 enzyme activity. AID 1025. recombinant CYP2C19, luciferin-H EGE luminescence; stronger effect = higher value; 0 = fully inhibited enzyme, 1 = untreated enzyme. activation factor at 5 µM. 96,000 tested, under 10 active;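 active = activation factor of at least 2 at 5 µM in the primary screen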
Target sequence (P33261 whole entry, looked up): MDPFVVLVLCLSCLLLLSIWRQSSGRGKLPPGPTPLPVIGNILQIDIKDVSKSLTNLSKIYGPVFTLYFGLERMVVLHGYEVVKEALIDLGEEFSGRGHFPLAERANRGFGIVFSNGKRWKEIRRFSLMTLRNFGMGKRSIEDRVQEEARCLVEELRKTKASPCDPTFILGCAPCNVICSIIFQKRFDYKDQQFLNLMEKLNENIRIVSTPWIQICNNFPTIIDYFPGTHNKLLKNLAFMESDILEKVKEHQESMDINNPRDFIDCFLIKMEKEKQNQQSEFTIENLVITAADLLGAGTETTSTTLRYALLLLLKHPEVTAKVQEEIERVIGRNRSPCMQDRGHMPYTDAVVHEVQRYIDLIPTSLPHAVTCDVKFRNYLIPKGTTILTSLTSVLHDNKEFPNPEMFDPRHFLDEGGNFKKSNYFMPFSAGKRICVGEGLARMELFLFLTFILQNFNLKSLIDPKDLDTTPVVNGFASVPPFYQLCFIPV
CYP2C9 inh: blocks human cytochrome P450 2C9; 20% of 96,000 active; inhibition, % at 5 µM; AID 777; CYP2C9 Supersomes, luciferin-H conversion, luminescence;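 active = blocking of liver enzyme CYP2C9 beyond about 50% at 5 µM, limit read from the data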
CYP2C19 inh: human CYP2C19 inhibition. P33261. CYP2C19 Supersomes, luciferin-H EGE luminescence, 30 min. inhibition, % at 5 µM. 21% of 96,000 active;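 active = CYP2C19 inhibition above a set limit at 5 µM in the primary screen, cut at about 50% in these data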
PostGolgi ctrl: yeast control strain growth, post-Golgi counter-screen; efflux-deficient yeast background strain, growth absorbance A615, 16 h; inhibition, % at 10 µM; 5% of 98,000 active; AID 738
PostGolgi yeast: growth inhibition of a yeast mutant, post-Golgi transport screen | post-Golgi transport phenotypic cell assay | inhibition, % at 10 µM | 0.9% of 98,000 active | AID 739;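 also: yeast cells grown in 1536-well plates; yeast grown about 18 h at 30C before absorbance read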
CYP2C9 activ: activators of human CYP2C9. AID 1024. activation factor at 5 µM. 1.4% of 96,000 active. P11712. recombinant CYP2C9, luciferin-H conversion, luminescence; stronger effect = higher value; factor 1 = untreated enzyme, 0 = blocked;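 active = activation factor of 2 or more for CYP2C9 at a 5 µM dose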
Each line names hits and unclear results; the compound was inactive in the other large screens. Most compounds without a hit are left out; they make up all but 32% or so of the library. Rule as the data show it, unless noted: active = inhibition above about 30%; inactive = the rest.

CCCNC(=O)Nc1ccc2c(c1)N(C)C(=O)c1ccccc1S2	CYP2C9 inh 79
COc1ccc(-c2oc(NC(=O)CCl)c(C#N)c2-c2ccc(OC)cc2)cc1	CYP2C9 inh 96, CYP2C19 inh 54, PostGolgi ctrl 50
CSc1nsc(SC)c1C(=O)NCCNS(=O)(=O)c1ccc(C)cc1	none
Cc1cc(-n2c(C)cc(C(=O)CSc3nnnn3-c3ccccc3)c2C)no1	none
O=C(Nc1ccc(-n2nncc2-c2ccco2)cc1)c1cc2ccccc2oc1=O	CYP2C9 inh 62.6
COc1ccc(-c2nc3nc(C)cc(C)n3n2)cc1	none
COc1ccc(CCNc2oc(Cc3ccccc3)nc2C#N)cc1OC	CYP2C9 inh 50, CYP2C19 inh 75
Nc1nc(NC(=O)Cc2ccccc2)nn1-c1ccccc1	none
COc1ccc(S(=O)(=O)NCCSC(C)(C)C)c(Cl)c1Cl	CYP2C19 inh 94.5, PostGolgi ctrl 31.3, CYP2C9 activ 3.2
Cc1ccc(C(=O)NCCSc2ccccc2)cc1S(=O)(=O)Nc1ccccc1	CYP2C9 inh 73, CYP2C19 inh 60
CCN1N=C(c2ccccc2)Cn2c1nc1ccccc12	CYP2C9 inh 69, CYP2C19 inh 58, PostGolgi ctrl 30
CCCCNC(=O)C(C#N)c1nc2ccccc2nc1N1CCN(c2ccccc2F)CC1 (centres undefined)	none (no result: CYP2C19 act, CYP2C9 inh, CYP2C19 inh, CYP2C9 activ)
Cc1c2cc(O)c(=O)cc-2oc2cc(O)c(O)cc12	CYP2C9 inh 81.6
CCOc1ccccc1NC(=O)NC1CCN(CC(=O)Nc2ccc3c(c2)OCCO3)CC1	CYP2C19 inh 59
Cc1nn(Cc2ccc(F)cc2)c(C)c1NC(=O)c1cc(-c2ccc3c(c2)OCO3)on1	none
COc1cc2cc(C(=O)O)n(C)c2c(OC)c1OC	none
COc1ccc2nc(NC(=O)CSc3nccc(C)n3)sc2c1	none
OCCSc1c(F)c(SCCO)c(SCCO)c(F)c1SCCO	CYP2C9 inh 70.2
Cc1ccccc1C(=O)NC1CC(C)(C)NC(C)(C)C1	none (no result: CYP2C19 act, CYP2C9 inh, CYP2C19 inh, CYP2C9 activ)
CC(=NCc1ccco1)c1c(C)[nH]n(-c2nc3ccccc3s2)c1=O	none
CCOc1ccc2[nH]c(=O)c(CN(Cc3ccc(F)cc3)C(=O)c3ccco3)cc2c1	none
Cc1nnc(SCCn2c(Br)nc3c2c(=O)n(C)c(=O)n3C)s1	CYP2C19 inh 80.2
CC1(C)Cc2nc3sc4c(SCC(=O)NCc5ccco5)ncnc4c3cc2CO1	CYP2C9 inh 64
CCC(=O)Nc1cccc(C(=O)OCC(=O)c2ccccc2Cl)c1	CYP2C9 activ 3.4
CC(=O)c1cnc(Nc2nc(C)c3cccc(C)c3n2)nc1C	none (no result: PostGolgi ctrl, PostGolgi yeast)
COc1ccc(C(=O)/C=C/N2CCCCC2)cc1OC	CYP2C9 activ 2.6
CCN(CC)c1nc(SCC(=O)O)nc(N(CC)CC)n1	PostGolgi ctrl 40.3
O=C(CSc1ncc(-c2ccccc2)[nH]1)Nc1ccccc1	CYP2C9 inh 56, CYP2C19 inh 75
CCNC(=S)N(Cc1ccc2c(c1)OCO2)C1CC(=O)N(c2ccc(F)cc2)C1=O (centres undefined)	CYP2C9 inh 71.0, CYP2C19 inh 93.8
O=C(c1ccc(S(=O)(=O)N2CCCCCC2)cc1)N1CCC(CN2C(=O)c3cccc4cccc(c34)C2=O)CC1	none (no result: CYP2C19 act, CYP2C9 inh, CYP2C19 inh, CYP2C9 activ)
Cc1noc(C)c1CSc1nnc2cc(C)c3ccccc3n12	none (no result: PostGolgi ctrl, PostGolgi yeast)
C/C(=N\O)C(=O)NCCCNCCCN(C)C	none
O=C(NC12CC3CC(CC(C3)C1)C2)C1=COCCO1	none
NC(=O)C1CCN(C(=O)c2ccc(Oc3ccccc3)cc2)CC1	CYP2C9 inh 56
Cc1ccc(-c2cc(C(=O)N/N=C/c3c(C)nn(C)c3C)c3ccccc3n2)c(C)c1	CYP2C9 inh 96, CYP2C19 inh 94
O=C(NCc1ccc2c(c1)OCO2)c1cc2ccccc2o1	CYP2C9 inh 88.7
Cc1c(NC(=S)/C=C2\N(C)c3ccccc3C2(C)C)c(=O)n(-c2ccccc2)n1C	CYP2C19 inh 64.7
COc1ccc(C(=O)Oc2ccc(/C=N/O)cc2)cc1	none
CCN(CC)C(=O)CN(c1ccc(F)c(Cl)c1)S(C)(=O)=O	none
CCC(=O)Nc1ccc2c(c1)C(=O)c1ccccc1C2=O	CYP2C9 inh 57.8
CN(C)c1ccc(N=Cc2nc(-c3ccccc3)oc2O)cc1	CYP2C19 inh 50
Oc1ccc(/C=N/Nc2nccnc2Cl)c(O)c1	CYP2C9 inh 52.3
OC(CN1CCN(c2cccc(C(F)(F)F)c2)CC1)c1c[nH]c2ccccc12 (centres undefined)	none
Cc1cc(C)n2nc(SCC3COc4ccccc4O3)nc2n1 (centres undefined)	none
O=C(O)CNC(=O)c1ccccc1NC(=O)c1ccco1	none
COC(=O)c1cc(NC(=O)Cc2coc3cc(OC)ccc23)cc(C(=O)OC)c1	CYP2C9 inh 92, CYP2C19 inh 58
c1ccc(CCn2c3ccccc3c3nnc(SCc4ccc5nonc5c4)nc32)cc1	none
Cc1sc(NC(=O)c2cccs2)c(C(N)=O)c1C	CYP2C9 inh 81, CYP2C19 inh 66, PostGolgi ctrl 37
N=c1n(CCO)c2ccccc2n1CCOc1ccccc1	none
COc1ccc(CCNC(=O)CSc2nncn2N)cc1OC	none
O=C(Cc1c[nH]c2ccccc12)Nc1nccs1	CYP2C19 inh 55
COc1cccc(C2=NO[C@@H]3C(=O)N(Cc4ccccc4)C(=O)[C@H]23)c1OC	CYP2C9 inh 88, CYP2C19 inh 97
CCCOc1ccc(N2CC(C(=O)Nc3ccccc3F)CC2=O)cc1 (centres undefined)	none
CCOC(=O)N1CCN(c2c(NCc3ccc(N(C)C)cc3)c(=O)c2=O)CC1	none
O=C(Nc1cccnc1Cl)c1ccc(S(=O)(=O)N2CCCCCC2)cc1	none
CC1Cc2ccccc2N1S(=O)(=O)c1cccc2nsnc12 (centres undefined)	CYP2C9 inh 99, CYP2C19 inh 79
CC(=O)Oc1ccccc1-c1nc(C)nc(N(C)C(C)=O)n1	none
COc1cc(NC(=O)CCC(=O)O)nc(OC)n1	none
COc1ccc(OC)c(-n2nnnc2SCC(=O)O)c1	none
Cc1noc(C(=O)N2CCN(c3ccc(F)cc3)CC2)c1Cl	none (no result: CYP2C19 act, CYP2C9 inh, CYP2C19 inh, CYP2C9 activ)
COc1ccc(Cl)cc1N(C)C(=O)CCc1nc(-c2ccc(C)cc2)no1	CYP2C9 inh 93.8, CYP2C19 inh 91.5, PostGolgi ctrl 33.0
Cc1cccc(-c2cc3nc(C)cc(NCCCn4ccnc4)n3n2)c1	CYP2C9 inh 96, CYP2C19 inh 93
CCOc1ccc(CCNC(=O)C2CCN(S(=O)(=O)N3CCOCC3)CC2)cc1OCC	none
O=[N+]([O-])c1ccc(Sc2nccn2Cc2ccccc2)c([N+](=O)[O-])c1	CYP2C19 inh 51
